Assay results reported in PubChem BioAssay (NCI).
About 79,000 compounds went through this panel and 15% of them were active in at least one assay; those are over-represented in the sample as a whole. Rule as the data show it: active = growth inhibition above about 70%; inactive = the rest.

Tests used:
[1] = NCI Yeast Anticancer Drug Screen. Data for the rad50 strain (AID 155);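 also: 0% = growth of vehicle-only cultures of the same strain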; details: S. cerevisiae rad50 strain growth inhibition; at 50.0 µM; hits give high values
How it was run: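 Genetically altered yeast (DNA repair pathway); compound treatment; growth inhibition vs vehicle ctrl.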

[2] = NCI Yeast Anticancer Drug Screen. Data for the mec2-1 strain (AID 157); details: S. cerevisiae mec2-1 strain, at 50.0 µM, hits give high values
How it was run: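 Cells of the genetically defined mec2-1 yeast strain are incubated with test compound. Inhibition of growth is calculated against vehicle-treated controls.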

[3] = NCI Yeast Anticancer Drug Screen. Data for the sgs1 mgt1 strain (AID 161);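 also: 0% = growth of cultures given vehicle only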; details: S. cerevisiae sgs1 mgt1 strain, at 50.0 µM, hits give high values
How it was run: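 Read-out: growth inhibition vs vehicle controls. Cells: mutant yeast strain deficient in DNA damage repair.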

[4] = NCI Yeast Anticancer Drug Screen. Data for the cln2 rad14 strain (AID 165);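 also: 0% = growth equal to vehicle treated cultures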; details: S. cerevisiae cln2 rad14 strain, at 50.0 µM, hits give high values
How it was run: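 The screen exposed genetically defined yeast (cln2 rad14) to test compounds and scored growth inhibition relative to vehicle-treated controls.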

[5] = NCI Yeast Anticancer Drug Screen. Data for the bub3 strain (AID 167); details: S. cerevisiae bub3 mutant strain, at 50.0 µM, hits give high values
How it was run: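 Yeast carrying a defined mutation is treated with each compound, and growth is compared with that of vehicle-exposed cells to give inhibition.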

[6] = NCI Yeast Anticancer Drug Screen. Data for the mlh1 rad18 strain (AID 175); details: S. cerevisiae mlh1 rad18 strain growth inhibition; at 50.0 µM; hits give high values
How it was run: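 Compound-treated yeast growth, normalised to vehicle controls. Strain bears defined DNA repair mutations.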

Measured: growth inhibition

CC1(C)C2=CCCC(=O)[C@@]2(C)CC[C@@H]1O
inactive: [1] -4.15% | [2] 4.65% | [3] -4.9% | [4] -26.1% | [5] 1.55% | [6] 3.35%

CC(C)(C)c1ccc(O)c(C(O)c2ccncc2)c1 (stereo not given)
inactive: [1] 7.3% | [2] -12.4% | [3] 9.15% | [4] -6.75% | [5] 1.6% | [6] 16.6%

CC1CN=C(N(C(=O)Nc2ccc(Cl)cc2)c2cccc(Cl)c2)S1 (stereo not given)
inactive: [1] -30.9% | [2] -13.7% | [3] -50.1% | [4] -8.75% | [5] -14.8% | [6] -52%

O=C(O)CSc1nc2cc(Cl)c(Cl)cc2[nH]1
inactive: [1] -9.75% | [2] -6.75% | [3] 1.35% | [4] -10.4% | [5] 13.1% | [6] -7.55%

OCCNNCCO
inactive: [1] 13.3% | [2] 1.05% | [3] -14.7% | [4] -8.85% | [5] 15.1% | [6] 1.9%

Cc1ccc(N=Nc2sc(N)nc2-c2ccc(Cl)cc2)cc1
inactive: [1] 28.6% | [2] -2.55% | [3] 35.6% | [4] 39.6% | [5] 17.1% | [6] 62.9%

CN(C(=O)C12C3C4C1C1C2C3C41C(N)=O)C(C)(C)C (stereo not given)
inactive: [1] 9.6% | [2] 7.8% | [3] 4.35% | [4] 25.1% | [5] 18.5% | [6] -6.3%

COc1ccc(CC(C)SC(CC(=O)O)C(=O)O)cc1 (stereo not given)
inactive: [1] 3.45% | [2] -1% | [3] 16.4% | [4] -37.9% | [5] 7.95% | [6] -8.2%

COC(=O)NC(Nc1ccc(Cl)cc1Cl)(C(F)(F)F)C(F)(F)F
inactive: [1] 44.6% | [2] 6.7% | [3] 12.2% | [4] 20.6% | [5] 30.1% | [6] 16.6%

O=C1CSC(c2ccco2)N1CCN1C(=O)CSC1c1ccco1 (stereo not given)
inactive: [1] -19% | [2] -5% | [3] -12.7% | [4] -39.4% | [5] -8.6% | [6] -15.7%

O=C(O)COc1ccc(C(=O)/C(SS/C(C(=O)c2ccc(OCC(=O)O)c(Cl)c2Cl)=C2\C=C(c3ccccc3Cl)SS2)=C2/C=C(c3ccccc3Cl)SS2)c(Cl)c1Cl
inactive: [1] -20.8% | [2] -29.1% | [3] -6.05% | [4] 7.05% | [5] -19.9% | [6] -27.1%

CCOc1ccccc1C=Nc1cc(C(C)C)c(O)cc1C
inactive: [1] -10.2% | [2] -17.2% | [3] 5.6% | [4] -4.6% | [5] 0.85% | [6] -12.3%

O=[N+]([O-])c1ccc(-c2csc3nc(-c4ccccc4)nn23)cc1
inactive: [1] -0.5% | [2] -31.2% | [3] -29.9% | [4] 10.4% | [5] -28.2% | [6] -23.2%

CC(O)C1(O)C(O)CC(OC2c3cc4c(c(O)c3[C@@H]3C[C@@]2(C)OC32C=c3cc[nH]c3=N2)C(=O)c2cccc(O)c2C4=O)OC1C (stereo not given in full)
inactive: [1] 63.5% | [2] 41.1% | [3] 60% | [4] 50.4% | [5] 52% | [6] 67.6%

CN(C)c1ccc(/[N+]([O-])=C/c2cccc3ccccc23)cc1
inactive: [1] 3.05% | [2] 22.6% | [3] 15.2% | [4] -51.9% | [5] 60.3% | [6] 38.4%

COc1ccc(C(=O)CC(=O)C2CCCCC2=O)cc1 (stereo not given)
inactive: [1] -12.5% | [2] -12.3% | [3] -3.4% | [4] -19.8% | [5] 19.3% | [6] -9.05%

C=CCc1ccc(C)c(C)c1O
inactive: [1] 24.4% | [2] 3.55% | [3] 21.8% | [4] 19.1% | [5] 5.55% | [6] 12.8%

O=C(Cn1c(=O)oc2ccc(C(=O)c3cccc(Cl)c3)cc21)c1ccccc1
inactive: [1] -47.4% | [2] -3.15% | [3] -20.6% | [4] -19.5% | [5] 11.3% | [6] -28.1%

CN(c1ccccc1Cl)S(=O)(=O)c1ccccc1[N+](=O)[O-]
inactive: [1] 5.15% | [2] -30.1% | [3] 31.2% | [4] -18% | [5] 38% | [6] 2.95%

CC[Si](/C=C(/C)C(C)(C)C)(CC)CC
inactive: [1] 0.9% | [2] -21.9% | [3] -7.05% | [4] -34.1% | [5] -8.05% | [6] -5.1%
